Only a selection was taken, and hits are over-represented in it overall.
AmpC inh detg – AmpC beta-lactamase inhibition with detergent present; 0.041% of 370,000 active; AmpC hydrolysis of nitrocefin, absorbance 480 nm, 0.01% Triton; P00811; Potency, µM (highest dose often 114 µM), for the others: at the highest dose activity change, negative = inhibition, usual class: inhibitors;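 note: potency is the fitted concentration of half-maximal effect; 0% = no-compound wells and -100% = no-enzyme wells; nearly all actives have a fitted effect of over 25% in size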
Target sequence (P00811 whole entry, looked up): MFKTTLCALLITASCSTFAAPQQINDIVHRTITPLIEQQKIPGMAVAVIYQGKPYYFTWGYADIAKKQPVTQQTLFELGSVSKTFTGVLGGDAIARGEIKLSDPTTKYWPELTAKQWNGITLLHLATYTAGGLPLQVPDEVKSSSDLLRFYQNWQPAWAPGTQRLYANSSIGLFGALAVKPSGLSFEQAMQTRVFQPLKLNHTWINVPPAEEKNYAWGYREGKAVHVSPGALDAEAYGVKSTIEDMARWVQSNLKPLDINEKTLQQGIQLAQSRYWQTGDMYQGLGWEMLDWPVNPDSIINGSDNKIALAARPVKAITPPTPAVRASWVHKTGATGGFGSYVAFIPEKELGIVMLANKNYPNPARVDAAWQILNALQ
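AmpC (5.3 nM in the dispensed reagent) in 20 mM phosphate pH 7.0 with 0.01% (detergent screen) or 0.0001% Triton X-100 was preincubated with compounds for 15 min at room temperature. Nitrocefin was then added from an 800 uM solution, and hydrolysis was followed at 480 nm.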
NS1 function inh – inhibitors of influenza NS1 protein function. AID 2326. Potency, µM (series often up to 46.1 µM), without a hit: top-dose activity, positive = more growth. 0.4% of 270,000 active; calls by dose curve; note: potency is the fitted concentration of half-maximal effect; actives are rising curves; nearly all actives have a fitted effect of over 50% in size
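Read-out: OD600 growth recovery of NS1-expressing budding yeast. Cells grown overnight at 30C in -URA glucose medium, washed, resuspended and diluted 1:100 in 2% galactose assay medium, pH 6.0. Same strain lacking NS1 served as positive control.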
CHX counter – counter-screen hit for Shiga toxin inhibitors, cycloheximide; cell reporter, cycloheximide protein synthesis inhibition counterscreen; max response, %; 12% of 300,000 active; in the data active = max response mostly above about 13%, no sharp cut-off; inactive = mostly below about 14%; note: read at 38.3 µM for the half of the compounds with a filed dose; 0% is about no effect
Shiga inhibitor – Shiga toxin inhibition; inhibition, % at 38.7 µM; Vero cells, Shiga toxin protein synthesis inhibition reporter; 9.2% of 290,000 active; in the data active = inhibition mostly above about 28%, no sharp cut-off; inactive = mostly below about 43%; note: 0% is about no effect
AmpC inh no detg – blocks E. coli AmpC beta-lactamase in detergent-free assay; AmpC nitrocefin hydrolysis, absorbance 480 nm, 0.0001% Triton; P00811; Potency, µM (doses to about 57.1 µM), for the others: at the top dose activity change, negative = inhibition, usual class: inhibitors; AID 485341; 0.52% of 330,000 active;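 note: potency is the fitted concentration of half-maximal effect; plate controls were no compound for no effect and no enzyme for full effect; nearly all actives have a fitted effect of over 20% in size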
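20 mM phosphate pH 7.0 + 0.01% (detergent screen) or 0.0001% Triton X-100; 5.3 nM AmpC reagent; cpd preinc 15 min RT; nitrocefin (800 uM stock) to start; A480 q20 s × 4 min; Activity was normalised to no-enzyme and no-compound control wells.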
* = called active by the depositor. Unless noted, calls come from the whole dose curve; as a rule, active = well fitted curve in the direction sought with a large enough effect; inconclusive = small, poorly fitted or top-dose-only effect, or another doubt; inactive = no such curve, though single readings can be large; an effect the other way counts as inactive or inconclusive.

`CCOc1ccc(-c2csc3nc[nH]c(=O)c23)cc1` gave AmpC inh detg 0.1%, NS1 function inh -18.8%, CHX counter 29.6*, Shiga inhibitor 109.6* and AmpC inh no detg -26.8%.
For COCC(C)NC(=O)c1cc(-c2ccccc2OC)on1 (configuration not stated) the results were AmpC inh detg 2.5%, NS1 function inh -9.2%, CHX counter 41.0*, Shiga inhibitor 38.6* and AmpC inh no detg -15.3%.
Cc1cc(C)nc(Nc2ccccc2Br)n1 was read as AmpC inh detg -11.2%, NS1 function inh -17.1%, CHX counter -2.4, Shiga inhibitor -10.1 and AmpC inh no detg -1.7%.
Oc1ccccc1/C=N/NC1=NCCCCC1 was read as AmpC inh detg -8.8%, NS1 function inh 11.5%, CHX counter 33.7*, Shiga inhibitor 94.8* and AmpC inh no detg -0.7%.
Cc1ccc(CNCc2ccccc2Cl)cc1 was read as AmpC inh detg -1.2%, NS1 function inh -4.4%, CHX counter 16.3*, Shiga inhibitor 21.9 and AmpC inh no detg -12.8%.
`C[C@@H](CO)NC(=O)c1ccc2c3n(nc2c1)-c1ccccc1CO3` gave AmpC inh detg -5.0%, NS1 function inh -5.7%, CHX counter 17.1*, Shiga inhibitor 7.6 and AmpC inh no detg 18.2%.
`O=C(Nc1ccc2c(c1)nc1n2CCOC1)c1ccco1` gave AmpC inh detg -13.5%, NS1 function inh 3.6%, CHX counter 32.5*, Shiga inhibitor 72.6* and AmpC inh no detg -10.3%.
`O=C(Oc1ccc2[nH]cc(CCN3C(=O)c4ccccc4C3=O)c2c1)c1ccco1` gave AmpC inh detg inconclusive, NS1 function inh -40.8%, CHX counter 27.1*, Shiga inhibitor 41.0 and AmpC inh no detg -30.0%.
`CCOC(=O)Nc1ccc(C(=O)/C=C/c2ccccc2)cc1` gave AmpC inh detg 3.0%, NS1 function inh -43.0%, CHX counter 21.6*, Shiga inhibitor 28.7 and AmpC inh no detg -1.2%.
CC(C)(C)c1csc(NC(=O)CCc2ccccc2)n1 was read as AmpC inh detg -10.0%, NS1 function inh -64.2%, CHX counter 24.6* and AmpC inh no detg -50.4%.
Screening COc1ccc(C(=O)/C=C/Sc2nc3ccccc3o2)cc1 returned AmpC inh detg 2.0%, NS1 function inh -6.0%, CHX counter 50.6*, Shiga inhibitor 134.6* and AmpC inh no detg -25.8%.
CCc1sc(C(=O)Nc2ccc(F)cc2C)cc1C was read as AmpC inh detg -6.5%, NS1 function inh -23.8%, CHX counter 15.3*, Shiga inhibitor 74.1* and AmpC inh no detg -22.9%.
For COc1ccc(NC(=O)Nc2nnc(N3CCCCCC3)s2)c(OC)c1 the results were AmpC inh detg 17.5%.
For O=C(c1cccc(F)c1F)N1CCCc2ccccc21 the results were AmpC inh detg inconclusive, NS1 function inh 4.7%, CHX counter 6.4 and AmpC inh no detg -0.7%.
`CCOC(=O)c1sc2nc(N3CCOCC3)c3c(c2c1N)CC(C(C)C)OC3` (configuration not stated) gave AmpC inh detg 7.5%, NS1 function inh 0.0%, CHX counter -2.5, Shiga inhibitor -5.6 and AmpC inh no detg -15.1%.
Fc1ccc2nc(Nc3ccccc3)sc2c1 was read as AmpC inh detg -7.8%, CHX counter 36.1*, Shiga inhibitor 117.9* and AmpC inh no detg -50.2%.
`COc1cccc(-n2c(SCC(=O)Nc3cccc(C)c3)nc3c([nH]c4ccccc43)c2=O)c1` gave AmpC inh detg 3.5%.
Screening O=C(CCc1ccc(S(=O)(=O)NC2CCCCC2)cc1)NCc1cccnc1 returned AmpC inh detg -7.2%, NS1 function inh 1.4%, CHX counter 15.0*, Shiga inhibitor 31.4 and AmpC inh no detg -21.9%.
O=C(CSc1n[nH]c(-c2ccc(F)cc2)n1)N1CCN(c2ccc(F)cc2)CC1 was read as AmpC inh detg 21.8%.
For C/C(=N\Nc1ccc(C(=O)O)cc1)c1ccc(Br)cc1 the results were AmpC inh detg -1.8%, NS1 function inh -51.4%, CHX counter 21.2*, Shiga inhibitor 42.4* and AmpC inh no detg -30.4%.
Cc1nc(SCC(=O)Nc2nc3ccccc3s2)n[nH]1 was read as AmpC inh detg 4.8%, NS1 function inh 5.6%, CHX counter 53.8*, Shiga inhibitor 69.3* and AmpC inh no detg -8.8%.
Screening CN1C(=O)/C(=C/C=C/c2ccco2)C(=O)NC1=S returned AmpC inh detg 2.7%, NS1 function inh 9.3%, CHX counter -0.8, Shiga inhibitor -14.8 and AmpC inh no detg -26.4%.
Screening COc1ccc(OC)c(-c2csc(NC(=O)CSc3nnnn3C)n2)c1 returned AmpC inh detg inconclusive and AmpC inh no detg -11.9%.
COc1ccc(CNC(=O)c2cnn(-c3ccc(F)cc3)c2-n2cccc2)cc1 was read as AmpC inh detg 3.4%.
CCNC(=O)CSc1nnc(-c2cccc(S(=O)(=O)N3CCOCC3)c2)o1 was read as AmpC inh detg -17.3% and AmpC inh no detg 0.4%.
Screening CCOC(=O)c1ccc(NC(=O)C2CCCN(c3cnccn3)C2)cc1 (configuration not stated) returned AmpC inh detg -15.9%, NS1 function inh -49.1%, CHX counter 28.9*, Shiga inhibitor 34.0* and AmpC inh no detg 3.7%.
Cc1c(C(=O)N(C)CCn2ccnc2C)oc2c(F)cccc12 was read as AmpC inh detg inconclusive, NS1 function inh 16.3%, CHX counter -3.5, Shiga inhibitor -7.7 and AmpC inh no detg -10.1%.
`O=C(/C=C\NCC(=O)c1ccccc1)c1ccc(F)cc1` gave AmpC inh detg 1.1%, NS1 function inh -3.6%, CHX counter 28.3*, Shiga inhibitor 28.4 and AmpC inh no detg 17.8µM*.
For Cc1ccc(NC(=O)C2=C(C(=O)O)CCCC2)cc1F the results were AmpC inh detg 0.6%, NS1 function inh 17.3%, CHX counter 7.8, Shiga inhibitor -3.1 and AmpC inh no detg -13.9%.
Cc1ccccc1C(=O)Nc1nnc(S(=O)(=O)N2CCCCCC2)s1 was read as AmpC inh detg -14.7%, NS1 function inh -8.5%, CHX counter 1.4, Shiga inhibitor -5.3 and AmpC inh no detg -17.1%.
Screening Cc1nn(C)c(C)c1CNC(=O)Nc1ccc2c(c1)OCO2 returned AmpC inh detg 0.5%, CHX counter 36.8*, Shiga inhibitor 65.3* and AmpC inh no detg -4.4%.
For CCCc1nnc(NC(=O)CCC(=O)Nc2ccc(F)cc2)s1 the results were AmpC inh detg -10.3%, NS1 function inh 7.0%, CHX counter -3.8, Shiga inhibitor 13.6 and AmpC inh no detg -3.6%.
Screening CC1(C)CC(NC(=O)c2cc(Cl)ccc2Cl)CC(C)(C)N1 returned AmpC inh detg inconclusive, NS1 function inh -5.5%, CHX counter -1.1, Shiga inhibitor -4.4 and AmpC inh no detg -6.7%.
`CC(=O)Nc1nc2ccc(-c3nc4ccccc4o3)cc2s1` gave AmpC inh detg 3.7%, NS1 function inh -10.7%, CHX counter 60.5*, Shiga inhibitor 54.1* and AmpC inh no detg 22.6%.
For CCc1ccc(-n2c(SCc3ccccc3Cl)nc3[nH]ncc3c2=O)cc1 the results were AmpC inh detg -7.3%.

High-throughput results: PubChem BioAssay, National Center for Advancing Translational Sciences (NCATS)
